# Among all 66,000 compounds or so, about 960 (1.5%) showed an effect of 50% or more. The full list was thinned out, with strong results kept by preference.
# Tested on: Trypanosoma brucei
# Experiment: Trypanosoma brucei 72 hour study
# Type: functional, organism-based
# Design: scale not given: in the data most compounds retested in dose-response had high values
structure (smiles),measurement,setting,value
Cc1ccc(CN2CCOC3(COCCN(CCN(C)C)C3)C2)o1.O=C(O)C(F)(F)F.O=C(O)C(F)(F)F.O=C(O)C(F)(F)F (stereo not drawn),Percent Effect,"30 µM, 30.03 µM",20.44%
OC(CNC1CCOCC1)c1cccc(OCc2ccccc2)c1 (stereo not drawn),Percent Effect,"30 µM, 30.03 µM",-36.97%
OC(CNC1CCSCC1)c1cccc(OCc2ccccc2)c1 (stereo not drawn),Percent Effect,"30 µM, 30.03 µM",-20.69%
CN1CCC(NCC(O)c2cccc(OCc3ccccc3)c2)CC1 (stereo not drawn),Percent Effect,"30 µM, 30.03 µM",101.3%
Cl.c1cc(NCc2ccncc2)nc(C2CCCN2)c1 (stereo not drawn),Percent Effect,"30.3 µM, […]",7.613%
CC(C)(C)c1ccc(-n2ncc3c2CCCC3N)cc1 (stereo not drawn),Percent Effect,"30 µM, 30.03 µM",97.82%
Cc1ccc(-n2ncc3c2CCCC3N)cc1C (stereo not drawn),Percent Effect,"30 µM, 30.03 µM",-37.31%
Cc1cc(C)cc(-n2ncc3c2CCCC3N)c1 (stereo not drawn),Percent Effect,"30 µM, 30.03 µM",-36.85%
CN(C)C(=O)C1CCN(C2CCN(CC3CC3)CC2)CC1.O=C(O)C(F)(F)F.O=C(O)C(F)(F)F,Percent Effect,"30.3 µM, […]",-10.13%
CCc1nc(C2CCCN2C(=O)c2ccc3c(c2)nnn3C)no1 (stereo not drawn),Percent Effect,10 µM,-25.38%
same,Percent Effect,"30.3 µM, […]",-22.91%
c1ccc(-c2nc(CN3CCCC3Cn3cncn3)no2)cc1 (stereo not drawn),Percent Effect,"30.3 µM, […]",6.98%
N#Cc1cc(Cl)ccc1N1CCN(C(=O)C2CCC2)CC1,Percent Effect,"30.3 µM, […]",81.04%
CC1CCN(C(=O)C2CCN(c3ccc(Cl)cc3C#N)CC2)CC1,Percent Effect,"30.3 µM, […]",28.97%
CCN(CC)C(=O)C1CCN(c2ccc(Cl)cc2C#N)CC1,Percent Effect,"30.3 µM, […]",-5.722%
O=C(O)C(F)(F)F.O=C(c1cccnc1)N1CCC2(CC1)COCCN(c1ncccn1)C2,Percent Effect,"30 µM, 30.03 µM",-13.17%
COc1ccc(N2Cc3nc(N)ncc3C2=O)cc1Cl,Percent Effect,"30 µM, 30.03 µM",-4.562%
Cc1cc(S(=O)(=O)NCC(C)(C)N)c(F)cc1F.Cl,Percent Effect,"30 µM, 30.03 µM",-16.3%
CNC(=O)c1cc2c(nc1NCC1CC1)CCNCC2,Percent Effect,"30 µM, 30.03 µM",-38.29%
CC(C)CNc1nc2c(cc1C(=O)NCC1CC1)CCNCC2,Percent Effect,"30 µM, 30.03 µM",100.1%
CC(C)Nc1nc2c(cc1C(=O)NCC1CC1)CCNCC2.O=C(O)C(F)(F)F.O=C(O)C(F)(F)F,Percent Effect,"30 µM, 30.03 µM",-26.83%
O=C(O)C(F)(F)F.O=C1CCCN1Cc1nnc2n1CCN(Cc1ccccn1)CC2,Percent Effect,"30.3 µM, […]",-8.188%
Cc1cc(C[C@@H]2CCC[C@H]2NCc2c[nH]nc2-c2ccccc2)on1.O=C(O)CC(O)(CC(=O)O)C(=O)O,Percent Effect,"30.3 µM, […]",19.9%
CNC(=O)c1cc2c(nc1NCC(C)C)CCN(c1ncccn1)CC2.O=C(O)C(F)(F)F,Percent Effect,"30.3 µM, […]",98.85%
CNC(=O)c1cc2c(nc1NCC(C)C)CCN(C)CC2.O=C(O)C(F)(F)F.O=C(O)C(F)(F)F,Percent Effect,"30.3 µM, […]",-104.3%
CNC(=O)c1cc2c(nc1NCC(C)C)CCN(c1ccncn1)CC2.O=C(O)C(F)(F)F,Percent Effect,"30 µM, 30.03 µM",-20.72%
O=C(CSc1ccc(F)c(F)c1)NS(=O)(=O)c1ccc2c(c1)OCCO2,Percent Effect,"30 µM, 30.03 µM",-8.026%
O=C(CSc1ccc2c(c1)OCCO2)NS(=O)(=O)c1ccccc1F,Percent Effect,"30 µM, 30.03 µM",-24.23%
O=C(CSc1ccc2c(c1)OCCO2)NS(=O)(=O)c1cc(F)ccc1F,Percent Effect,"30 µM, 30.03 µM",61.54%
CN1C(=O)CC(c2ccccc2)C12CCN(CC1CCOCC1)CC2.O=C(O)C(F)(F)F (stereo not drawn),Percent Effect,"30.3 µM, […]",-3.358%
COCCN1CCCn2c(nc(Cn3cncn3)cc2=O)C1.O=C(O)C(F)(F)F,Percent Effect,"30 µM, 30.03 µM",64.46%
O=C(O)C(F)(F)F.O=c1cc(Cn2cncn2)nc2n1CCCN(Cc1ccc(F)cc1)C2,Percent Effect,"30 µM, 30.03 µM",27.77%
O=C(O)C(F)(F)F.O=C(O)C(F)(F)F.O=c1cc(Cn2cncn2)nc2n1CCCN(CCN1CCCC1)C2,Percent Effect,"30 µM, 30.03 µM",14.15%
O=C(O)C(F)(F)F.c1cnc(NCc2nnn3c2CN(CC2CC2)CCC3)nc1,Percent Effect,"30.3 µM, […]",-52.08%
Cc1nn(C)c(N(C)C)c1CNC1CCc2cc(F)ccc21.Cl (stereo not drawn),Percent Effect,10 µM,-39.72%
Cc1ccc(C(=O)N2CCc3ncc(Cn4cccn4)n3CC2)cn1,Percent Effect,"30.3 µM, […]",-7.438%
Cn1cccc1C(=O)N1CCc2ncc(Cn3cccn3)n2CC1,Percent Effect,"30 µM, 30.03 µM",59.24%
O=C(c1ccoc1)N1CCc2ncc(Cn3cccn3)n2CC1,Percent Effect,"30.3 µM, […]",-11.59%
CS(=O)(=O)NCc1cncc2c1CCN(C(=O)c1cccnc1)C2.Cl.Cl,Percent Effect,"30.3 µM, […]",-7.257%
COCC1CN(Cc2ccoc2)Cc2nnn(C)c21.O=C(O)C(F)(F)F (stereo not drawn),Percent Effect,"30 µM, 30.03 µM",-46.26%
CCc1c(C)nc2cc(C3CCN(Cc4cccc(F)c4)C3)nn2c1O (stereo not drawn),Percent Effect,"30.3 µM, […]",27.1%
CCc1c(C)nc2cc(C3CCN(CCc4ccccc4)C3)nn2c1O (stereo not drawn),Percent Effect,"30.3 µM, […]",58.63%
CCc1c(C)nc2cc(C3CCN(Cc4cccnc4)C3)nn2c1O (stereo not drawn),Percent Effect,"30.3 µM, […]",7.415%
